Screening results as filed in PubChem BioAssay.
ugtP null kill: growth inhibition of ugtP-null S. aureus, primary screen, RN4220 ugtP deletion, OD600; 330,000 tested, 0.54% active; AID 1259309, 2017; growth inhibition, % (no concentration beside the values); 16 h; in the data active means growth inhibition above about 68%;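 further: plate controls were untreated wells for no effect and antibiotic for full effect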
RN4220 kill: growth inhibition of S. aureus RN4220, primary screen, OD600. 16 h. inhibition, % (no concentration beside the values). 330,000 tested, 0.33% active; in the data active means inhibition above about 85%;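 further: plate controls were untreated cells for no effect and reference antibiotic for full effect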
CCHF vOTU inh-1: CCHFV vOTU protease inhibitors, primary screen, biochemical, Pep-AMC substrate, fluorescence | Crimean-Congo hemorrhagic fever virus L polyprotein viral ovarian tumor (vOTU) protease … | inhibition, % at 11.5 µM | 370,000 tested, 0.55% active | AID 651958, 2012; further: 0% = vehicle wells with enzyme and 100% = no enzyme wells
DUSP3 inh: VHR1 phosphatase inhibitors, primary screen, biochemical, absorbance, uHTS; inhibition, % at 13.3 µM; Dual specificity protein phosphatase 3 (Homo sapiens), P51452; 290,000 tested, 0.52% active; recombinant VHR phosphatase, pNPP absorbance; in the data active means inhibition above about 50%
Target sequence (P51452 whole entry, looked up): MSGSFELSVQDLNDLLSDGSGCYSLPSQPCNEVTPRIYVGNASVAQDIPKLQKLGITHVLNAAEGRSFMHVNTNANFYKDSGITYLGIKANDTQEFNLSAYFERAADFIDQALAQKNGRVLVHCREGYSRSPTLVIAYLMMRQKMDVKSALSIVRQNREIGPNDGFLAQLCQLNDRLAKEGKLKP
PriA SSB inh: inhibitors of Klebsiella pneumoniae PriA binding to SSB C-terminal tail, primary screen, biochemical, AlphaScreen; PriA–SSB C-terminal tail interaction (Klebsiella pneumoniae); AlphaScreen SSBct-PriA binding, biotinylated peptide; inhibition, % at 33 µM; 430,000 tested, 0.6% active; AID 1272365, 2023; in the data active means inhibition mostly above about 37%, no sharp cut-off; inactive means mostly below about 20%;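 further: plate controls were negative control peptide for no effect and reference peptide for full effect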
CCHF vOTU inh-2: CCHFV vOTU protease inhibitors, confirmation, biochemical, Pep-AMC substrate, fluorescence; Recombinant CCHFV vOTU; 1,900 tested, 17% active; shares compounds with CCHF vOTU inh-1; inhibition, % at 11.5 µM; AID 686976, 2013
* = called active by the depositor; . = no result shown. Shown are actives, neighbours in structure and some others; about 1.5% of the full set was active somewhere. Unless noted, no stated cut-off is given here; in the data, active means inhibition above about 30%; inactive means the rest.

SMILES	ugtP null kill	RN4220 kill	CCHF vOTU inh-1	DUSP3 inh	PriA SSB inh	CCHF vOTU inh-2
COc1ccccc1/C=C1/C(=O)N(c2ccccc2)N=C1C	.	.	71*	-7	-7	-10
Cc1ccc(-c2nc3ccc(Cl)cn3c2Cc2ccccc2C(F)(F)F)cc1	.	.	32*	.	.	-10
COC(=O)c1ccccc1NC(=O)COC(=O)C1CCCCC1	7	11	32*	3	-9	-8
Cc1cccc(-c2nc(=S)c3c(n2Cc2ccco2)CCCC3)c1	42	2	16	16	4	.
CCN(CC)c1ccc(NC(=O)c2ccc(=O)n(C)n2)cc1	.	.	.	.	21	.
CCN(c1ccc(C(O)(C(=O)OC)C(F)(F)F)cc1)S(=O)(=O)c1ccccc1 (stereo not given)	4	10	9	6	-12	.
COc1c(N2CCN(C(=S)Nc3ccccc3)C(C)C2)c(F)cc2c(=O)c(C(=O)O)cn(C3CC3)c12 (stereo not given)	.	.	.	32	.	.
COCCn1nc(CNC(=O)Cc2ccc(OC)c(OC)c2)cc1-c1ccco1	.	.	.	.	-13	.
CC1=C(C(=O)N(C(C)C)C(C)C)CC(CC(=O)NC2CC2)C(=O)N1Cc1ccc(C(C)(C)C)cc1 (stereo not given)	.	.	27	.	.	.
CCCN(C(=O)c1cn(CCC)c2ccccc12)c1ccc(Oc2cccnc2)cc1	.	.	38*	.	.	3
CCCCn1c(NS(=O)(=O)c2ccccc2)c(S(=O)(=O)c2ccc(C)cc2)c2nc3ccccc3nc21	-25	4	108*	18	58*	51*
CCN(CC)S(=O)(=O)c1cccc(C(=O)Nc2ccc3c(c2)OCO3)c1	10	11	-4	4	1	.
CCOC(=O)C1CCN(C(=O)c2cccc(N3C(=O)NC4CC3(C)Oc3ccc(C)cc34)c2)CC1 (stereo not given)	8	4	13	6	7	.
CN(C)CCN(C(=O)c1ccc([N+](=O)[O-])o1)c1nc2cc3c(cc2s1)OCO3	.	.	.	.	-10	.
CCOc1ccc2c(c1)C(C)=CC(C)(C)N2C(=O)Nc1ccccc1F	10	3	71*	-7	10	-100
O=C(CCCN1C(=O)/C(=C/c2ccccc2)SC1=S)Nc1ccc(C(=O)O)c(O)c1	.	.	30*	19	7	5
NC(=O)c1oc2ccccc2c1NC(=O)c1cc(=O)c2ccccc2o1	.	.	.	.	-12	.
CCOc1cc(/C=N/NC(=S)Nc2ccccc2C(F)(F)F)ccc1OCC(=O)N1CCOCC1	.	.	30*	4	.	-2
Cc1ccc(-n2ccnc2SCc2nc(-c3ccc(Cl)cc3)no2)cc1	.	.	.	.	-5	.
COc1cc(C=NNC(=O)CCC(=O)NCc2ccccc2)cc(OC)c1OC	.	.	.	.	-10	.
Cc1nc(N2CCCCC2)c2c(C)c(C(=O)Nc3cccc(C(F)(F)F)c3)sc2n1	-28	7	-1	1	-11	.
CC(C)c1ccc(OCC(=O)Nc2cccc(C(=O)Nc3ccccc3C(=O)O)c2)cc1	-1	15	31*	21	13	-11
O=C1c2cccc3cccc(c23)C(=O)N1CCN1CCN(CC(O)COc2ccccc2)CC1 (stereo not given)	.	.	-2	7	0	.
CCOc1ccc(NC(=S)Nc2cccc3cnccc23)cc1	-2	1	22	8	33	.
CCOC(=O)N1CCC(NC(=O)CCc2csc(NC(=O)Nc3ccccc3)n2)CC1	.	.	.	.	-9	.
SMILES	ugtP null kill	RN4220 kill	CCHF vOTU inh-1	DUSP3 inh	PriA SSB inh	CCHF vOTU inh-2
COC(=O)[C@]12C[C@H](CC(=O)NCc3cccc(C(F)(F)F)c3)C(=O)N(CCC3=CCCCC3)C1=C[C@H](C(C)C)O[C@@H]2C1CC1	.	.	33*	.	.	7
COc1ccc(C)cc1S(=O)(=O)N1CCC(Oc2cncc(N(C)C)n2)C1 (stereo not given)	.	.	.	.	14	.
CCOc1cc(C(=O)Nc2ccc(S(=O)(=O)Nc3nnc(CC)s3)cc2)cc(OCC)c1OCC	9	2	38*	-16	5	0
CN(N)c1nc(C(F)(F)F)nc2ccccc12	3	5	4	2	-21	.
CC1=NN(c2ccc(C)c(C)c2)C(=O)C1C(c1cccc(O)c1)C1C(=O)N(c2ccc(C)c(C)c2)N=C1C (stereo not given)	-2	12	42*	54*	-2	11
CCCCn1c(N)c(N(CC)C(=O)c2ccccc2F)c(=O)[nH]c1=O	1	6	33*	2	-12	-11
COC(=O)c1ccc(S(=O)(=O)NC[C@H](O)c2ccc3c(c2)CCO3)cc1	.	.	.	.	-16	.
CC1(C)CC(=O)C2=C(C1)c1c(ccc3ccccc13)NC2c1ccc(C(=O)O)cc1 (stereo not given)	-1	8	-109	-9	-4	.
Cc1cc(C(=O)NCCn2ccnc2-c2ncccn2)no1	.	.	.	.	-7	.
CC(C)(C)c1ccc(S(=O)(=O)NC(=O)C2(C)CCN2C(=O)C2(c3ccc(Cl)cc3)CC2)cc1 (stereo not given)	.	.	31*	.	.	-4
Nc1c(C(=O)Nc2ccc3c(c2)OCCO3)nnn1Cc1ccc(Br)cc1	-1	1	31*	.	-3	-9
O=C(Nc1ccc(Cl)c(Cl)c1)N1CC[C@H](S(=O)(=O)c2ccccc2)C1	.	.	.	.	-13	.
CC[n+]1c(/C=C/C=C/N(C(C)=O)c2ccccc2)sc2ccccc21	.	.	5	47	2	.
COc1ccc(C(C(=O)NC2CCCCC2)N(C(=O)c2ccco2)c2ccccc2C(C)=O)cc1 (stereo not given)	0	0	3	-5	-1	.
C=CC[C@@H](CC(=O)N[C@@H](CO)Cc1ccccc1)C(=O)N[C@H](COC(=O)[C@@H](CC=C)CC(=O)OC(C)(C)C)Cc1ccccc1	-11	3	39*	.	-10	-6
CCCCCCN1C[C@H](n2cc(C3CC3)nn2)[C@@H](O)C[C@@H]1c1ccc(C)cc1	.	.	38*	.	.	16
COc1ccccc1NC(=O)COC(=O)c1ccc([N+](=O)[O-])s1	-4	0	80*	30	6	100*
Cc1cc(C)c(NC(=O)COC(=O)c2ccc([N+](=O)[O-])s2)c(C)c1	-7	1	54*	10	-1	-17
COc1cc(/C=C2/C(=O)N(c3ccc(C(=O)O)cc3)N=C2C)cc(OC)c1O	3	1	67*	45	-2	-14
O=C1Cc2ccccc2C(=O)N1CCc1ccccc1	0	1	100*	25	10	102*
Cc1[nH]c2ccccc2c1C(Nc1nc2ccccc2s1)c1ccccn1 (stereo not given)	.	.	.	.	26	.
COc1ccc(NC(=S)NNc2ccc(S(=O)(=O)Nc3ccccc3C(=O)O)cc2[N+](=O)[O-])cc1	3	5	33*	25	55*	16
S=C(NCCc1ccccc1)N/N=C\c1ccccc1Cl	.	.	.	.	-18	.
CCN(C[C@H]1N[C@@](CC)(C(=O)OC)[C@H]2C(=O)N(Cc3ccccc3)C(=O)[C@@H]12)S(=O)(=O)c1ccc(OC)cc1	3	3	33*	.	-8	-10
Cc1ccc(N2C(=O)[C@@H]3[C@H](C2=O)C2c4ccccc4C=CN2[C@@H]3C(=O)c2ccco2)cc1 (stereo not given in full)	.	.	78*	25	13	101*
